Reference: PubChem BioAssay (Tox21)
Records with an inconclusive call do not appear. Activity calls are given as the source filed them. Calls come from the whole dose curve; as a rule, active = well fitted curve in the direction sought with a large enough effect in the repeat runs; inconclusive = weak or mixed curves; inactive = no such curve, though single readings can be large; an effect the other way counts as inactive or inconclusive. Non-standard residues stand in square brackets, D forms with d. Residues, ends and D or L forms follow the SMILES beside them. *: point of attachment. Sta = CC(C)C[C@H](N)[C@@H](O)CC(=O)O; Isovaleryl = CC(C)CC(=O)*

Assay: A CellTox Green Cytotoxicity Assay to monitor cytotoxicity in HEK293 cells - 16 hour (AID 1224888); note: nearly all actives have a fitted effect of over 35% in size
Settings: CellTox Green fluorescence; series mostly up to 76.8 µM; activity change: at the top concentration
Outline: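 Cytotoxicity was tracked continuously in HEK293 cells by a DNA-binding dye excluded from viable cells. Compounds were transferred in DMSO 5 h after seeding; fluorescence was recorded at intervals up to 40 h.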
% is set by controls: 0 for no effect and ±100 for the full control effect.

Structure (SMILES)	activity change
CCCC(=O)C(CC)Sc1ccoc1C (configuration not stated)	8.35% (inactive)
CCNC(=O)C(C)OC(=O)Nc1ccccc1 (configuration not stated)	9.02% (inactive)
c1cc2ccc3ccc4ccc5cccc6c(c1)c2c3c4c56	-11.1% [at 2.72 µM, active compounds read high] (inactive)
COc1cc(S(N)(=O)=O)cc(C(=O)O)c1OC	4.78% [at 35.3 µM, active compounds read high] (inactive)
CCOCCOCCOC(C)=O	10.3% (inactive)
COC(=O)C(c1ccccc1Cl)N1CCc2sccc2C1 (configuration not stated)	10.5% [at 35.3 µM, active compounds read high] (inactive)
CCCCC(CC)COC(=O)CC#N (configuration not stated)	-13% (inactive)
CCCCCCCC(=O)N(C)C	3.06% (inactive)
CC(C)=CCC/C(C)=C\C#N	-15.1% (inactive)
CC(C)(C)c1ccc(N)cc1	8.37% (inactive)
CCCC(=O)CC	2.6% (inactive)
CC1=C(O)C(=O)CO1	-1.29% (inactive)
CC(=O)SC[C@@H](C)C(=O)N1CCC[C@H]1C(=O)N[C@@H](Cc1ccccc1)C(=O)O	-0.221% [at 35.3 µM, active compounds read high] (inactive)
Cc1cc2c(cc1CC(=O)c1sccc1S(=O)(=O)Nc1onc(C)c1Cl)OCO2	-20.8% [at 35.3 µM, active compounds read high] (inactive)
CC(C)(C)C(=O)NCCCC(=O)O	-15.3% [at 35.3 µM, active compounds read high] (inactive)
O=CN1CCCCC1	-0.0308% (inactive)
COC(=O)c1ccccc1Cl	-3.14% (inactive)

Structure (SMILES)	activity change
CC/C=C/CCCCCCCCCCOC(C)=O	3.07% (inactive)
C=CCN(CC=C)CC=C	-10.6% (inactive)
C=CCON/C(CCC)=C1\C(=O)CC(C)(C)C(C(=O)OC)=C1O	13.9% (inactive)
CC/C=C\CCCCCCCCCCOC(C)=O	1.03% (inactive)
Cc1cc(O)c(Cl)cc1C	11.7% (inactive)
CCOC(=O)c1ccc(N(C)C)cc1	-3.52% (inactive)
CCC(C)(C)C	18.2% (inactive)
COc1cc(C(=O)NC2CCCNC2)cc(OC)c1OC (configuration not stated)	0.962% [at 35.3 µM, active compounds read high] (inactive)
CCC(C)SSC(C)CC (configuration not stated)	18.3% (inactive)
O=S(=O)(O)CC(O)CCl (configuration not stated)	0.0398% (inactive)
O=Cc1ccccc1S(=O)(=O)O	-0.934% (inactive)
CC(C)CC(=O)N[C@H](C(=O)N[C@H](C(=O)N[C@@H](CC(C)C)[C@@H](O)CC(=O)N[C@@H](C)C(=O)N[C@@H](CC(C)C)[C@@H](O)CC(=O)O)C(C)C)C(C)C (Isovaleryl-VV[Sta]A[Sta]-OH)	4.07% [at 35.3 µM, active compounds read high] (inactive)
O=C(O)CCC(=O)Nc1ccc(S(=O)(=O)Nc2nccs2)cc1	-17.5% [at 35.3 µM, active compounds read high] (inactive)
Cc1ccc(Br)cc1	7.9% (inactive)
CC(C)C(C)C	-0.725% (inactive)
CC(=O)Nc1ccc(S(=O)(=O)Nc2cc(C)on2)cc1	6.56% [at 35.3 µM, active compounds read high] (inactive)
C=CC(=O)OCC[N+](C)(C)C	15.6% (inactive)

Assay: qHTS RealTime-Glo MT Cell Viability Assay in HepG2 cells - 0 hour (AID 1224889); note: nearly all actives have a fitted effect of over 50% in size
Settings: RealTime-Glo luminescence; series mostly up to 76.8 µM; activity change, negative = cytotoxicity: at the top concentration
Outline: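 HepG2 cells (600/well) were dispensed with RealTime-Glo reagents, incubated 5 h at 37 °C, then treated with compounds in DMSO for up to 40 h. Nonlytic NanoLuc luminescence reflecting viable cells was read at each stated time point.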

Structure (SMILES)	activity change, negative = cytotoxicity
CCNC(=O)C(C)OC(=O)Nc1ccccc1 (configuration not stated)	-0.709% (inactive)
COc1cc(OC)cc(OC)c1	5.45% [at 35.3 µM] (inactive)
c1cc2ccc3ccc4ccc5cccc6c(c1)c2c3c4c56	3.24% [at 2.72 µM] (inactive)
COc1cc(S(N)(=O)=O)cc(C(=O)O)c1OC	-1.81% [at 35.3 µM] (inactive)
CCOCCOCCOC(C)=O	1.52% (inactive)
COC(=O)C(c1ccccc1Cl)N1CCc2sccc2C1 (configuration not stated)	-9.43% [at 35.3 µM] (inactive)
CCCCC(CC)COC(=O)CC#N (configuration not stated)	-2.42% (inactive)
CCCCCCCC(=O)N(C)C	0.786% (inactive)
CC(C)=CCC/C(C)=C\C#N	22.2% (inactive)
CC(C)(C)c1ccc(N)cc1	2.03% (inactive)
CCCC(=O)CC	-5.99% (inactive)
CC1=C(O)C(=O)CO1	1.48% (inactive)
CC(=O)SC[C@@H](C)C(=O)N1CCC[C@H]1C(=O)N[C@@H](Cc1ccccc1)C(=O)O	0.131% [at 35.3 µM] (inactive)
CC(C)(C)C(=O)NCCCC(=O)O	2.58% [at 35.3 µM] (inactive)
O=CN1CCCCC1	-3.19% (inactive)
COC(=O)c1ccccc1Cl	5.18% (inactive)
CC/C=C/CCCCCCCCCCOC(C)=O	-4.15% (inactive)

Structure (SMILES)	activity change, negative = cytotoxicity
C=CCN(CC=C)CC=C	0.14% (inactive)
C=CCON/C(CCC)=C1\C(=O)CC(C)(C)C(C(=O)OC)=C1O	0.469% (inactive)
Nc1cc(S(=O)(=O)O)ccc1O	-6.5% (inactive)
Cc1cc(O)c(Cl)cc1C	19.5% (inactive)
CCOC(=O)c1ccc(N(C)C)cc1	-6.38% (inactive)
CCC(C)(C)C	3.18% (inactive)
O=C(O)CCCCCCCCCC(=O)O	-6.62% (inactive)
CCC(C)SSC(C)CC (configuration not stated)	2.07% (inactive)
O=S(=O)(O)CC(O)CCl (configuration not stated)	-9.13% (inactive)
O=Cc1ccccc1S(=O)(=O)O	7.43% (inactive)
CC(C)C(=O)Nc1cccc(C2CN3CCSC3=N2)c1 (configuration not stated)	4.87% [at 35.3 µM] (inactive)
CC(C)CC(=O)N[C@H](C(=O)N[C@H](C(=O)N[C@@H](CC(C)C)[C@@H](O)CC(=O)N[C@@H](C)C(=O)N[C@@H](CC(C)C)[C@@H](O)CC(=O)O)C(C)C)C(C)C (Isovaleryl-VV[Sta]A[Sta]-OH)	0.116% [at 35.3 µM] (inactive)
O=C(O)CCC(=O)Nc1ccc(S(=O)(=O)Nc2nccs2)cc1	-21% [at 35.3 µM] (inactive)
Cc1ccc(Br)cc1	0.241% (inactive)
CC(C)C(C)C	-0.249% (inactive)
CC(=O)Nc1ccc(S(=O)(=O)Nc2cc(C)on2)cc1	4.88% [at 35.3 µM] (inactive)
C=CC(=O)OCC[N+](C)(C)C	2.23% (inactive)

Assay: A CellTox Green Cytotoxicity Assay to monitor cytotoxicity in HepG2 cells - 8 hour (AID 1224890); note: nearly all actives have a fitted effect of over 45% in size
Settings: CellTox Green fluorescence; series mostly up to 76.8 µM; cytotoxicity increase: at the top concentration
Outline: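 Real-time, homogeneous cytotoxicity readout: dead-cell DNA staining by CellTox Green in HepG2 monolayers, fluorescence measured at timed intervals up to 40 h of continuous compound exposure.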

Structure (SMILES)	cytotoxicity increase
CCCC(=O)C(CC)Sc1ccoc1C (configuration not stated)	16% (inactive)
CCNC(=O)C(C)OC(=O)Nc1ccccc1 (configuration not stated)	-11.7% (inactive)
COc1cc(OC)cc(OC)c1	2% [at 35.3 µM] (inactive)
c1cc2ccc3ccc4ccc5cccc6c(c1)c2c3c4c56	-16.5% [at 2.72 µM] (inactive)
COc1cc(S(N)(=O)=O)cc(C(=O)O)c1OC	1.01% [at 35.3 µM] (inactive)
CCOCCOCCOC(C)=O	4.69% (inactive)
COC(=O)C(c1ccccc1Cl)N1CCc2sccc2C1 (configuration not stated)	0.95% [at 35.3 µM] (inactive)
CCCCC(CC)COC(=O)CC#N (configuration not stated)	-2.73% (inactive)
CC(C)=CCC/C(C)=C\C#N	-2.64% (inactive)
CC(C)(C)c1ccc(N)cc1	13.1% (inactive)
CCCC(=O)CC	0.132% (inactive)
CC1=C(O)C(=O)CO1	3.93% (inactive)
CC(=O)SC[C@@H](C)C(=O)N1CCC[C@H]1C(=O)N[C@@H](Cc1ccccc1)C(=O)O	-4.68% [at 35.3 µM] (inactive)
Cc1cc2c(cc1CC(=O)c1sccc1S(=O)(=O)Nc1onc(C)c1Cl)OCO2	-16.2% [at 35.3 µM] (inactive)
CC(C)(C)C(=O)NCCCC(=O)O	-13.7% [at 35.3 µM] (inactive)
O=CN1CCCCC1	0.635% (inactive)
COC(=O)c1ccccc1Cl	-0.321% (inactive)

Structure (SMILES)	cytotoxicity increase
CC/C=C/CCCCCCCCCCOC(C)=O	-12.2% (inactive)
C=CCN(CC=C)CC=C	-10.8% (inactive)
C=CCON/C(CCC)=C1\C(=O)CC(C)(C)C(C(=O)OC)=C1O	-20.6% (inactive)
Nc1cc(S(=O)(=O)O)ccc1O	0.863% (inactive)
CC/C=C\CCCCCCCCCCOC(C)=O	0.452% (inactive)
CCOC(=O)c1ccc(N(C)C)cc1	-9.44% (inactive)
CCC(C)(C)C	1.02% (inactive)
O=C(O)CCCCCCCCCC(=O)O	-9.57% (inactive)
COc1cc(C(=O)NC2CCCNC2)cc(OC)c1OC (configuration not stated)	-34.7% [at 35.3 µM] (inactive)
CCC(C)SSC(C)CC (configuration not stated)	-9.55% (inactive)
O=S(=O)(O)CC(O)CCl (configuration not stated)	1.09% (inactive)
O=Cc1ccccc1S(=O)(=O)O	3.94% (inactive)
CC(C)C(=O)Nc1cccc(C2CN3CCSC3=N2)c1 (configuration not stated)	-0.276% [at 35.3 µM] (inactive)
Cc1ccc(Br)cc1	3.64% (inactive)
CC(C)C(C)C	-7.33% (inactive)
CC(=O)Nc1ccc(S(=O)(=O)Nc2cc(C)on2)cc1	-13% [at 35.3 µM] (inactive)
C=CC(=O)OCC[N+](C)(C)C	11.5% (inactive)
